# BRCA1 expr act – increases BRCA1 expression. MCF7-BRCA1-FFLuc reporter, luminescence, 48 h; response scale: scaled: vehicle 0%, 10 µM genistein 100%. Potency, µM (series often up to 46.1 µM), most hits filed as activators. 1.1% of 380,000 active; also: nearly all actives have a fitted effect of over 80% in size
#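 Reporter cells (MCF7, BRCA1 promoter-firefly luciferase) received library compounds across a concentration series for 48 h. End-point luminescence was measured and concentration-effect curves derived after normalization.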
# GLP1R inv ag – GLP-1 receptor (human) inverse agonism | 1.6% of 410,000 active | Potency, µM (titrated, usually from 38.3 µM), usual class: inhibitors | P43220 | HEK293 GLP-1R CRE-luciferase, luminescence, 24 h; GLP-1R form is constitutively active; also: nearly all actives have a fitted effect of over 55% in size
# Target sequence (P43220 whole entry, looked up): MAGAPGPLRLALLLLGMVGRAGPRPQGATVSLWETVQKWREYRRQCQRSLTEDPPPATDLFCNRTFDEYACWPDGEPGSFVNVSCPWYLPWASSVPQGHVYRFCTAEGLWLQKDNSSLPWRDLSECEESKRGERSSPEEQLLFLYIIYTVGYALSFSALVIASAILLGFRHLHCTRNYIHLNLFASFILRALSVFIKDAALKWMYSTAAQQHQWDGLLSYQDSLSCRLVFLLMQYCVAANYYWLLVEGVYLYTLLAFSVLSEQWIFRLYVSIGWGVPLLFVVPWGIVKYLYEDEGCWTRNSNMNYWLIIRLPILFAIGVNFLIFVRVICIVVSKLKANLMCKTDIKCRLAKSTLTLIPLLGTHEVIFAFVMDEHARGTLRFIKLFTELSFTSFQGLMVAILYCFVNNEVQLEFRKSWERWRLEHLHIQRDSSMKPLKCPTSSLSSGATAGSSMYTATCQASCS
#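 Constitutively active GLP-1R drives a cAMP-responsive luciferase in stably transfected HEK293 cells; test compounds are added after overnight (12 h) attachment and left 24 hr, and signal loss in luminescence marks inhibition.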
# HEK293 tox – cytotoxic in the GLP-1 receptor inverse agonist counter-screen | AID 624418 | Potency, µM (top dose mostly 38.3 µM), most hits filed as inhibitors | 0.13% of 410,000 active | HEK293 cAMP-luciferase reporter cells, luminescence, 24 h;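 also: loss of luciferase light is scored as toxicity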
#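 Luminescence readout: signal drop marks cytotoxicity. Plated cells grew 12 h at 37 °C, 5% CO2, received 23 nL compound for 24 h, then got luciferase reagent, read after 12 min at RT.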
# GLP1R ag – activates the human GLP-1 receptor; 0.007% of 380,000 active; HEK293 GLP-1R CRE-luciferase, luminescence, 4-6 h; cells express a hypersensitive GLP-1R form; P43220; Potency, µM (top dose mostly 45.6 µM), usual class: activators
# Numbers stand for hits; . = inactive; ? = inconclusive; / = not tested or not shown. In the library only some 2.6% were active in any assay of this set; here they are far more common. Calls follow the shape of the dose curve; as a rule, active = well fitted curve in the direction sought with a large enough effect; inconclusive = small, poorly fitted or top-dose-only effect, or another doubt; inactive = no such curve, though single readings can be large; an effect the other way counts as inactive or inconclusive.
SMILES,BRCA1 expr act,GLP1R inv ag,HEK293 tox,GLP1R ag
O=S(=O)(Nc1ccccc1O)c1ccc(Cl)nc1,.,.,.,.
CSc1cccc(Nc2cc(C(=O)NCCCN(Cc3ccccc3)C(C)C)c3ccccc3n2)c1,/,?,.,/
COCc1ccc(C(=O)NC2CCCc3c2cnn3-c2cc(C)cc(C)c2)s1 (stereo not drawn),.,7.1µM,.,.
Cc1ccc(NCc2nc3ccccc3n2C)cc1C,7.94µM,.,.,.
Cc1nn(C)c2c1c(-c1ccccc1)cc(=O)n2C(C)C(=O)NCCc1ccc(Cl)cc1 (stereo not drawn),/,?,.,/
O=C1CC(=O)OC(c2ccc([N+](=O)[O-])cc2)O1,.,?,5.01µM,.
Cc1cc(CNC(=O)c2ccc3nc(Cc4ccccc4F)oc3c2)nn1C,8.9µM,.,.,.
CCc1nn(CC(=O)Nc2ccc(N(CC)CC)cc2C)c(=O)c2cc3sccc3n12,/,.,.,/
O=C(Nc1ccc(S(=O)(=O)N2CCCCC2c2cccnc2)cc1)c1ccc(F)cc1 (stereo not drawn),/,?,.,/
O=C(CSc1nnc(-c2ccco2)n1Cc1ccccc1)c1ccccc1,4µM,?,.,.
CCOC(=O)c1ccc(NC(=O)c2cn(-c3ccccc3)nc2-c2ccc(C)cc2)cc1,/,.,.,/
CCc1cccc(NC(=O)C(Cc2ccccc2)NS(=O)(=O)c2ccc3c(c2)c(=O)n(C)c(=O)n3C)c1 (stereo not drawn),.,?,.,.
Oc1ccc(N=Nc2ccccc2)cc1,8.9µM,.,.,.
CCc1ccc(Nc2n[n+](-c3ccccc3)c(-c3c(Cl)cccc3Cl)s2)cc1,.,?,7.94µM,.
O=C1CN(c2ccccc2)C(=S)N1C(=O)c1ccccc1,7.1µM,.,.,.
CCN(CC)CCn1c(=N)n(CC(O)COc2cccc(C)c2)c2ccccc21 (stereo not drawn),.,?,?,.
CC(=O)O[C@@H](C)C[N+](C)(C)C,/,/,/,.
COc1cc(C(=O)O[C@H]2C/C(C)=C/CC[C@@]3(C)O[C@@H]3[C@H](O)[C@@H]2C(C)C)cc(OC)c1OC,.,13µM,.,.
COC(=O)CC(=O)CSc1nc2cc(C(=O)NCC(C)C)ccc2c(=O)n1CCc1ccccc1,.,.,.,/
CCNC(=S)N1N=C2c3ccccc3CCC2C1c1ccc(F)cc1 (stereo not drawn),.,3.55µM,?,.
CC1CCN(c2ccc(C(=O)NCCc3ccccc3)cn2)CC1,?,.,.,.
CC1Nc2ncnc(N3CCN(c4ccccc4)CC3)c2N(Cc2ccccc2)C1=O (stereo not drawn),.,.,.,.
CC(C)OC(=O)/C(=C\c1cccc2ccccc12)NC(=O)c1ccccc1,.,10µM,.,.
CCOc1ccc(-c2cc3c(=O)n(CC(=O)Nc4cc(F)ccc4C)ccn3n2)cc1,/,.,.,/
CNC(=O)c1cc(-c2cccs2)on1,.,/,/,/
SMILES,BRCA1 expr act,GLP1R inv ag,HEK293 tox,GLP1R ag
CNC(=O)c1nnsc1S(=O)(=O)c1ccc(Cl)cc1,.,4.5µM,?,.
COc1ccc(NC(=O)c2cnn(-c3ccccc3)c2C)cc1OC,4µM,.,.,.
Cc1ccccc1-c1nn2c(=O)cc(CN3CCN(S(=O)(=O)c4ccc(Cl)cc4)CC3)nc2s1,.,.,.,/
CC(Oc1ccc(Cl)cc1Cl)c1nc(-c2ccc(NC(=O)c3ccccn3)cc2)no1 (stereo not drawn),1.26µM,.,.,.
CCOc1ccc(CCNC(=O)c2sc3ncccc3c2-n2c(C)ccc2C)cc1,/,?,.,/
Cc1ccc(S(=O)(=O)/C(=C/Cl)NC(=O)c2ccccc2)cc1,.,10µM,6.3µM,.
COc1ccc(/C=C2\C=Cc3ccccc32)cc1OC,.,/,/,/
O=C(COC(=O)C1CC1)Nc1ccc(N=Nc2ccccc2)cc1,2.5µM,.,.,.
O=C(NN=Cc1ccc2c(c1)OCO2)NN=Cc1ccc2c(c1)OCO2,.,?,.,.
CC(=O)N1CCc2cc(S(=O)(=O)NCCC(=O)Nc3cc(C)cc(C)c3)ccc21,.,.,.,.
CCCCNC(=O)N(C)c1nc2ccccc2s1,4.47µM,.,.,.
CCCN(CCC)c1nc(-c2ccccn2)nc2ccccc12,.,3.5µM,?,.
Cc1ccc(C)c(NC(=O)N2CCc3ccccc3C2)c1,3.5µM,.,.,.
Cc1ccccc1C(=O)Nc1ccc(OCc2cc(=O)n3cccc(C)c3n2)cc1,/,.,.,/
O=[N+]([O-])c1ccc(C(O)CSC(=S)N2CCCCC2)cc1 (stereo not drawn),3.98µM,?,.,.
Fc1ccc(CSc2ccc(-c3cccs3)nn2)cc1,10µM,.,.,.
